# Data published in the supplement of paper PMC10105736.
# Values without a mark were called inactive.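 Rule for the calls: active = MAPPIT score above the 99th percentile of random reference set scores in the same batch; inactive = at or below it.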
# Experiments:
# Assay in all cases: MAPPIT interaction score (arbitrary units); higher = stronger binary interaction signal, active = hit call of the paper
# [1] = system: Arpc3A; conditions: pair source set: Lit-BM-16
# [2] = system: Atg1; conditions: MAPPIT configuration: N-N; pair source set: Finley_Y2H
# [3] = system: C15; conditions: MAPPIT configuration: N-N; pair source set: Lit-BS-16
# [4] = system: CG12567; conditions: MAPPIT configuration: N-N; pair source set: Finley_Y2H
# [5] = system: mRpL47; conditions: MAPPIT configuration: N-N; pair source set: Finley_Y2H
# [6] = system: CG14044; conditions: MAPPIT configuration: N-N; pair source set: Finley_Y2H
# [7] = system: CG14985; conditions: MAPPIT configuration: N-N; pair source set: screen_2
# [8] = system: CG15545; conditions: MAPPIT configuration: N-N; pair source set: Curagen_low_conf
# [9] = system: CG1607; conditions: MAPPIT configuration: N-N; pair source set: DPIM
# [10] = system: CG1640; conditions: MAPPIT configuration: N-C; pair source set: screen_4
# [11] = system: Pex5; conditions: MAPPIT configuration: N-N; pair source set: Curagen_low_conf
# [12] = system: CG17377; conditions: MAPPIT configuration: N-C; pair source set: screen_4
# [13] = system: CG32817; conditions: MAPPIT configuration: N-N; pair source set: screen_2
# [14] = system: Mst87F; conditions: MAPPIT configuration: N-N; pair source set: screen_2
# [15] = system: CG2120; conditions: MAPPIT configuration: N-C; pair source set: screen_3
# [16] = system: Odj; conditions: MAPPIT configuration: N-N; pair source set: screen_2
# [17] = system: caup; conditions: MAPPIT configuration: N-C; pair source set: screen_3
# [18] = system: CG31406; conditions: pair source set: RRS
# [19] = system: Hakai; conditions: MAPPIT configuration: N-N; pair source set: DPIM
# [20] = system: Lkb1; conditions: MAPPIT configuration: N-N; pair source set: DPIM
# [21] = system: RnrS; conditions: MAPPIT configuration: N-N; pair source set: DPIM
# [22] = system: bai; conditions: MAPPIT configuration: N-N; pair source set: DPIM
# [23] = system: mRpS24; conditions: MAPPIT configuration: N-N; pair source set: DPIM
# [24] = system: scf; conditions: MAPPIT configuration: N-N; pair source set: DPIM
# [25] = system: CG31740; conditions: MAPPIT configuration: N-N; pair source set: screen_2
# [26] = system: CG4250; conditions: MAPPIT configuration: N-C; pair source set: screen_4
# [27] = system: lms; conditions: MAPPIT configuration: N-N; pair source set: screen_1
# [28] = system: CG3517; conditions: MAPPIT configuration: N-N; pair source set: screen_1
# [29] = system: CG3703; conditions: MAPPIT configuration: N-N; pair source set: Finley_Y2H
# [30] = system: CG4116; conditions: MAPPIT configuration: N-N; pair source set: Curagen_high_conf
# [31] = system: CG44250; conditions: MAPPIT configuration: N-N; pair source set: screen_2
# [32] = system: lwr; conditions: MAPPIT configuration: N-N
# [33] = system: CG4619; conditions: MAPPIT configuration: N-N; pair source set: DPIM
# [34] = system: CG46385; conditions: MAPPIT configuration: N-N; pair source set: screen_1
# [35] = system: CG7011; conditions: MAPPIT configuration: N-N; pair source set: Lit-BS-16
# [36] = system: CG5111; conditions: MAPPIT configuration: N-C; pair source set: screen_3
# [37] = system: CG8173; conditions: MAPPIT configuration: N-N; pair source set: screen_1
# [38] = system: Vsx2; conditions: MAPPIT configuration: N-N; pair source set: screen_2
# [39] = system: CG8997; conditions: MAPPIT configuration: N-N; pair source set: Finley_Y2H
# [40] = system: Src64B; conditions: MAPPIT configuration: N-N; pair source set: Lit-BS-16
# [41] = system: Nost; conditions: MAPPIT configuration: N-N; pair source set: Curagen_high_conf
# [42] = system: CkIIalpha; conditions: MAPPIT configuration: N-N; pair source set: Lit-BM-16
# [43] = system: Nup93-1; conditions: MAPPIT configuration: N-N; pair source set: Curagen_low_conf
# [44] = system: apt; conditions: MAPPIT configuration: N-N; pair source set: Curagen_low_conf
# [45] = system: CG9536; conditions: MAPPIT configuration: N-N; pair source set: DPIM
# [46] = system: Ktl; conditions: MAPPIT configuration: N-N; pair source set: screen_2
# [47] = system: Tina-1; conditions: MAPPIT configuration: N-N; pair source set: DPIM
# [48] = system: Reph; conditions: MAPPIT configuration: N-C; pair source set: Lit-BM-16
# [49] = system: Eno; conditions: MAPPIT configuration: N-N; pair source set: Lit-BM-16
# [50] = system: MESK2; conditions: MAPPIT configuration: N-N; pair source set: Lit-BS-16
# [51] = system: chn; conditions: MAPPIT configuration: N-N; pair source set: Curagen_low_conf
# [52] = system: su(Hw); conditions: MAPPIT configuration: N-N; pair source set: DPIM
# [53] = system: CG9132; conditions: MAPPIT configuration: N-N; pair source set: Finley_Y2H
# [54] = system: Gmppa; conditions: MAPPIT configuration: N-N; pair source set: Curagen_high_conf
# [55] = system: pan; conditions: MAPPIT configuration: N-N; pair source set: Finley_Y2H
# [56] = system: CG9986; conditions: MAPPIT configuration: N-N; pair source set: Lit-BS-16
# [57] = system: HP1e; conditions: MAPPIT configuration: N-N; pair source set: Lit-BS-16
# [58] = system: Nup50; conditions: pair source set: Lit-BM-16
# [59] = system: Prx2; conditions: MAPPIT configuration: N-N; pair source set: Curagen_high_conf
# [60] = system: PGAP5; conditions: MAPPIT configuration: N-N; pair source set: Finley_Y2H
# [61] = system: RfC3; conditions: pair source set: Lit-BM-16
# [62] = system: Mlf; conditions: pair source set: Lit-BM-16
# [63] = system: D; conditions: MAPPIT configuration: N-N; pair source set: Finley_Y2H
# [64] = system: PAN3; conditions: MAPPIT configuration: N-N; pair source set: screen_1
# [65] = system: l(3)05822; conditions: MAPPIT configuration: N-N; pair source set: screen_2
# [66] = system: mad2; conditions: MAPPIT configuration: N-N; pair source set: Finley_Y2H
# [67] = system: Doa; conditions: MAPPIT configuration: N-N; pair source set: Finley_Y2H
# [68] = system: Smg6; conditions: MAPPIT configuration: N-N; pair source set: Finley_Y2H
# [69] = system: Srp54; conditions: MAPPIT configuration: N-N; pair source set: Finley_Y2H
# [70] = system: Sec24CD; conditions: MAPPIT configuration: N-N; pair source set: Lit-BS-16
# [71] = system: CG9775; conditions: MAPPIT configuration: N-N; pair source set: DPIM
# 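Note: HEK293T cells with Epo stimulation, STAT-responsive firefly luciferase reporter, fold induction versus unstimulated cells divided by the larger fold induction of two negative controls lacking either bait or prey.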
# Gsc, sequence (chain, as listed by the source): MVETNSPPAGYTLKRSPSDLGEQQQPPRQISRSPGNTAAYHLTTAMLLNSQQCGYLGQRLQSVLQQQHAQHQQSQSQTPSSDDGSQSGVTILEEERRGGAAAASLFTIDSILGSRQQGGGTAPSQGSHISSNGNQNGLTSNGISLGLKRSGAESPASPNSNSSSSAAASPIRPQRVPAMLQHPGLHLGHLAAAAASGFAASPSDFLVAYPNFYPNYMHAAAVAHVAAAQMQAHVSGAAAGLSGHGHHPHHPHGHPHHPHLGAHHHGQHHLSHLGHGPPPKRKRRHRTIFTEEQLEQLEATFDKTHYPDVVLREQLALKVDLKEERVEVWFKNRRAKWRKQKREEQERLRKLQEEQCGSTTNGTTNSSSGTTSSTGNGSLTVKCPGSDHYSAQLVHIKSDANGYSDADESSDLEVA
# dsx, sequence (chain, as listed by the source): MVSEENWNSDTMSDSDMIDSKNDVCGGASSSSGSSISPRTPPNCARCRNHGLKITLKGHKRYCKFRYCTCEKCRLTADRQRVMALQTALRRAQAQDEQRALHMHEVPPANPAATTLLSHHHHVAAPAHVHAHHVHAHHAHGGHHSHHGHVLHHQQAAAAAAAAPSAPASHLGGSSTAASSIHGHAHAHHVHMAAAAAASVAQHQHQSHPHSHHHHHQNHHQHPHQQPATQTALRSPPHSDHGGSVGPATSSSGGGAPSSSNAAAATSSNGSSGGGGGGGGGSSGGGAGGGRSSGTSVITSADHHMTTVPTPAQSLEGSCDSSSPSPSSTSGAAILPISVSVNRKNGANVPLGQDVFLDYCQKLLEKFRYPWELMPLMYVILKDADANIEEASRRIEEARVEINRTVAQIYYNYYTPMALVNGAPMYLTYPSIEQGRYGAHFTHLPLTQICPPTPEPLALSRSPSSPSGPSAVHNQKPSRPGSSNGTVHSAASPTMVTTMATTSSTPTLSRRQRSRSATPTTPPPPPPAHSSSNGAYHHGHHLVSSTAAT
# SmB, sequence (chain, as listed by the source): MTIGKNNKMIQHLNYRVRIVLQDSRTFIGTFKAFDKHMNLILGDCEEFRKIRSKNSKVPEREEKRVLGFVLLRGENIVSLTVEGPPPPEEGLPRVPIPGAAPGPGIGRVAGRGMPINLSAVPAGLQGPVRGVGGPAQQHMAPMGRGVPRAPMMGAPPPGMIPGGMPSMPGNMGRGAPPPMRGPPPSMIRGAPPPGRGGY
# Hsc70-1, sequence (chain, as listed by the source): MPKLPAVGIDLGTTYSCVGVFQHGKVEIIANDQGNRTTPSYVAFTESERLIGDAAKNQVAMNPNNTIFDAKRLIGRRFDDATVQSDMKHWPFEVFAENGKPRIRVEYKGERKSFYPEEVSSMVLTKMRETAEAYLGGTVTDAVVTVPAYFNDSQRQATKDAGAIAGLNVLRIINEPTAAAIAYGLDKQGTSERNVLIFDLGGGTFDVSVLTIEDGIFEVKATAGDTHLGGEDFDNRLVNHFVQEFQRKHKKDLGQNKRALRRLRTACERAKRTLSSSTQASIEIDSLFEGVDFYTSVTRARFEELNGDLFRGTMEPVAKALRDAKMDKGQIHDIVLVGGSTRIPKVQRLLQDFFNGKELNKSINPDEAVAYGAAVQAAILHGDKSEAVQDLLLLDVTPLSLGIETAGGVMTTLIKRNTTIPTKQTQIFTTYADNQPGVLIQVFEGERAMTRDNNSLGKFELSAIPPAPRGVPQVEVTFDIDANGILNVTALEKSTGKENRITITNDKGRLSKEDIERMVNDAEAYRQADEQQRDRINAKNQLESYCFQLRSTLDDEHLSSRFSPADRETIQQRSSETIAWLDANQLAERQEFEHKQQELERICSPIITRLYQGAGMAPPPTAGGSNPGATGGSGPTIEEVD
# Doa, sequence (chain, as listed by the source): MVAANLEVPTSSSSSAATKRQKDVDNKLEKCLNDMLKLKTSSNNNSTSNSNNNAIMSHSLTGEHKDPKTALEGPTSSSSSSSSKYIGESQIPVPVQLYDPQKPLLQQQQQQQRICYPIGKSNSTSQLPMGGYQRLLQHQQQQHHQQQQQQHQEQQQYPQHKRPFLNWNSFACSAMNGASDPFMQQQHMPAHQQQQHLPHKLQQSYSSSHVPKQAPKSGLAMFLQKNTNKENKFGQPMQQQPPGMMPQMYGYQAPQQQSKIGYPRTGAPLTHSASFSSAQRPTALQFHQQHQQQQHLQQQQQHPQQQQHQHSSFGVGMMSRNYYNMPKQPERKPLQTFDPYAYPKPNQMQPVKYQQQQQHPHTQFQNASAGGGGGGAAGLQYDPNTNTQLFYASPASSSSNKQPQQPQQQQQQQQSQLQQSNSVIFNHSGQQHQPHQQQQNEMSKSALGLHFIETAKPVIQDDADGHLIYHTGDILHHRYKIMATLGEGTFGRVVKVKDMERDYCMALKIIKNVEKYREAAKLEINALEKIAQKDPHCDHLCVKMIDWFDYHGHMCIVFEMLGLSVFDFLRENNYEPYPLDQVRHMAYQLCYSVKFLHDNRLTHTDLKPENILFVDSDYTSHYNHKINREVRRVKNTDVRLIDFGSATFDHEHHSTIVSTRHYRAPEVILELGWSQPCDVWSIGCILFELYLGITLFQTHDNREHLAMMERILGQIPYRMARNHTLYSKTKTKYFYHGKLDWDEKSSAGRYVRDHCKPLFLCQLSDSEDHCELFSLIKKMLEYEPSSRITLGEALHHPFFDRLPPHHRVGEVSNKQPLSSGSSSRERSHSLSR
# bowl, sequence (chain, as listed by the source): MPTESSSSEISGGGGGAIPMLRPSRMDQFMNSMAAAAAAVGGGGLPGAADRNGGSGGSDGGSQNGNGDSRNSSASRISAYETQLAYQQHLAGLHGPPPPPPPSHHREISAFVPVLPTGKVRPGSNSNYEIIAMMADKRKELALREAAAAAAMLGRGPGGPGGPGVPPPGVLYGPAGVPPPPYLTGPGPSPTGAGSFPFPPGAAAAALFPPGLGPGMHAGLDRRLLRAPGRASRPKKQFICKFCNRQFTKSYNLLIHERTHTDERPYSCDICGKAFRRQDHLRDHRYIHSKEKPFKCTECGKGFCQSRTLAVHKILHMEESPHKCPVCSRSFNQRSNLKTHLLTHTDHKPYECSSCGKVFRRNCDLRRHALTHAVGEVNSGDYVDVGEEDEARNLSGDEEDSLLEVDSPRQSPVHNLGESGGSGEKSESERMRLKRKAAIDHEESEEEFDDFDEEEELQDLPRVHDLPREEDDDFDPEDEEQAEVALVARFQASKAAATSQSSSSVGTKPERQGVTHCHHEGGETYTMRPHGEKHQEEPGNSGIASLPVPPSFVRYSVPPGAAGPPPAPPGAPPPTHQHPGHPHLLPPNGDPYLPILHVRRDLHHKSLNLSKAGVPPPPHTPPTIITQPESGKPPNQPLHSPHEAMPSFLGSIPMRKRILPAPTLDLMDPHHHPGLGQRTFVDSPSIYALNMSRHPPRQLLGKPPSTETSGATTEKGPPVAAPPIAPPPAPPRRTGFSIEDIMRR
# Cyp1, sequence (chain, as listed by the source): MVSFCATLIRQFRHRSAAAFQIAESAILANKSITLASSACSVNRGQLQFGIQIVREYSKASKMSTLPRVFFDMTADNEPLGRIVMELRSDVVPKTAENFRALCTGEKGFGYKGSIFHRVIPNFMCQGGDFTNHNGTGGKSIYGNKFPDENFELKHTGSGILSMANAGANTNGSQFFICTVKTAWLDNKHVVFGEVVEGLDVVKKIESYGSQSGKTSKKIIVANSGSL
# Arpc2, sequence (chain, as listed by the source): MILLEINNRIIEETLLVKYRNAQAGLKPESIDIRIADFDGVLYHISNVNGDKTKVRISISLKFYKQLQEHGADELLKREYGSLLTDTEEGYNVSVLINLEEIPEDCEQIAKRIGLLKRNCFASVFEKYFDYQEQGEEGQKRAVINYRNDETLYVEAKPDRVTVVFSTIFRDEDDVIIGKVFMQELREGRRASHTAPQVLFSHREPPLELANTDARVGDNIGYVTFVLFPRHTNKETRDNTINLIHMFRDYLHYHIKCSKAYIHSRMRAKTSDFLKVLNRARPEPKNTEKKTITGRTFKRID
# RfC4, sequence (chain, as listed by the source): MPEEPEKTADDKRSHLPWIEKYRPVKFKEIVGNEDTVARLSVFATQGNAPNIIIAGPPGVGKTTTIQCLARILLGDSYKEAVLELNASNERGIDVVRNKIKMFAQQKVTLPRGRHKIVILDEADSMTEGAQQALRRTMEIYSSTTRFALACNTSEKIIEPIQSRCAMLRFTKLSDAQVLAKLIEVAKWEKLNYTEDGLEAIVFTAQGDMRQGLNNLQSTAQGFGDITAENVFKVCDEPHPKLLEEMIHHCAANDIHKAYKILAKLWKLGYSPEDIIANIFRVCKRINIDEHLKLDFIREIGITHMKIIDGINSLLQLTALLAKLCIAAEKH
# Acam, sequence (chain, as listed by the source): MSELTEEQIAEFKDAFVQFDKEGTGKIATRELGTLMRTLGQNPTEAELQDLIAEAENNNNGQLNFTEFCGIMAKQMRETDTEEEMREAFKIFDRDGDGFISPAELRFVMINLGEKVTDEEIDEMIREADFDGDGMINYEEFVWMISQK
# otp, sequence (chain, as listed by the source): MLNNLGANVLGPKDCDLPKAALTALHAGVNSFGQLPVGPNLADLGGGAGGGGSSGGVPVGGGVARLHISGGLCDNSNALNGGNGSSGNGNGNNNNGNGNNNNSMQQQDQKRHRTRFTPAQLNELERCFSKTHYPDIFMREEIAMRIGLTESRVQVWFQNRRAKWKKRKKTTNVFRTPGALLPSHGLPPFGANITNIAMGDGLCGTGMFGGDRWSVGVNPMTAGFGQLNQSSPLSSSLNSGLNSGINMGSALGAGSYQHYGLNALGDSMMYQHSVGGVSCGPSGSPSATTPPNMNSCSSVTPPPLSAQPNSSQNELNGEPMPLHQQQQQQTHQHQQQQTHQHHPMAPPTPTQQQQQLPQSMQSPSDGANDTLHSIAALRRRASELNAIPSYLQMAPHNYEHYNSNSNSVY
# SmD1, sequence (chain, as listed by the source): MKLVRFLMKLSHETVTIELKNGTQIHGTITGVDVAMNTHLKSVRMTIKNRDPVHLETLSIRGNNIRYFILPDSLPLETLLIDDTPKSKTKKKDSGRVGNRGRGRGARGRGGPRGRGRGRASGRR
substance,measurement,setting,value
Arpc2,MAPPIT interaction score,[1]; MAPPIT configuration: N-C,2.37
same,MAPPIT interaction score,[1]; MAPPIT configuration: N-N,0.165
Rbp6,MAPPIT interaction score,[2],0.221
bsh,MAPPIT interaction score,[3],0.102
prd,MAPPIT interaction score,[4],2.65
same,MAPPIT interaction score,[5],0.0739
zen,MAPPIT interaction score,[6],1.38
Vps60,MAPPIT interaction score,[7],0.0854
RpL23,MAPPIT interaction score,[8],0.083
Fmr1,MAPPIT interaction score,[9],0.0271
Acam,MAPPIT interaction score,[10],0.679
same,MAPPIT interaction score,[11],0.715
dsx,MAPPIT interaction score,[12],2.14
same,MAPPIT interaction score,[13],2.31
same,MAPPIT interaction score,[14],4.59 (active)
bowl,MAPPIT interaction score,[15],0.273
same,MAPPIT interaction score,[16],-0.226
same,MAPPIT interaction score,[17],-0.0689
Hsc70-1,MAPPIT interaction score,[18]; MAPPIT configuration: N-C,1.43
same,MAPPIT interaction score,[18]; MAPPIT configuration: N-N,-0.111
same,MAPPIT interaction score,[19],0.323
same,MAPPIT interaction score,[20],-0.0906
same,MAPPIT interaction score,[21],1
same,MAPPIT interaction score,[22],-0.235
same,MAPPIT interaction score,[23],-0.169
same,MAPPIT interaction score,[24],1.56
Gsc,MAPPIT interaction score,[25],3.16 (active)
same,MAPPIT interaction score,[26],1.43
same,MAPPIT interaction score,[27],-0.637
e(y)3,MAPPIT interaction score,[28],3.82 (active)
gsb-n,MAPPIT interaction score,[29],0.258
SmD1,MAPPIT interaction score,[30],-0.319
cher,MAPPIT interaction score,[31],0.155
same,MAPPIT interaction score,[32]; pair source set: DPIM,-0.358
pnr,MAPPIT interaction score,[33],3.3 (active)
Poxm,MAPPIT interaction score,[34],1.84
same,MAPPIT interaction score,[35],0.0698
Abd-B,MAPPIT interaction score,[36],1.34
otp,MAPPIT interaction score,[37],-0.108
same,MAPPIT interaction score,[38],-0.232
lark,MAPPIT interaction score,[39],1.37
Pgi,MAPPIT interaction score,[40],-0.233
Src42A,MAPPIT interaction score,[41],1.25
CkIIbeta,MAPPIT interaction score,[42],3.04 (active)
Hrb98DE,MAPPIT interaction score,[43],-0.403
same,MAPPIT interaction score,[44],-0.399
Arf1,MAPPIT interaction score,[45],0.397
same,MAPPIT interaction score,[46],2.35
same,MAPPIT interaction score,[47],0.274
mnb,MAPPIT interaction score,[48],1.38
Cyp1,MAPPIT interaction score,[49],0.063
same,MAPPIT interaction score,[50],0.0293
Hsp83,MAPPIT interaction score,[51],0.266
Non1,MAPPIT interaction score,[52],0.589
Gyc89Da,MAPPIT interaction score,[53],0.702
Gmppb,MAPPIT interaction score,[54],1.26
Cdk5,MAPPIT interaction score,[55],-0.4
Hsp70Aa,MAPPIT interaction score,[56],0.269
same,MAPPIT interaction score,[57],0.126
Pen,MAPPIT interaction score,[58]; MAPPIT configuration: N-C,0.849
same,MAPPIT interaction score,[58]; MAPPIT configuration: N-N,0.121
Srx,MAPPIT interaction score,[59],-0.16
Dfd,MAPPIT interaction score,[60],0.749
RfC4,MAPPIT interaction score,[61]; MAPPIT configuration: N-C,3.58
same,MAPPIT interaction score,[61]; MAPPIT configuration: N-N,6.38 (active)
DnaJ-1,MAPPIT interaction score,[62]; MAPPIT configuration: N-C,1.44
same,MAPPIT interaction score,[62]; MAPPIT configuration: N-N,0.787
RpL39,MAPPIT interaction score,[63],-0.321
SmB,MAPPIT interaction score,[64],-0.24
same,MAPPIT interaction score,[65],0.0651
same,MAPPIT interaction score,[66],-0.029
Doa,MAPPIT interaction score,[67],1.07
same,MAPPIT interaction score,[68],1.25
same,MAPPIT interaction score,[69],-1.75
same,MAPPIT interaction score,[32]; pair source set: Finley_Y2H,-1.12
Jon99Cii,MAPPIT interaction score,[70],-0.28
RpL4,MAPPIT interaction score,[71],-0.331
